Laboratory results from PubChem BioAssay AID651692 (Broad Institute, 2012).
Potency and affinity values are given separately. Active and inactive are the calls of the source.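 How the source made its calls: active means fitted half-maximal concentration for loss of cell signal no higher than twice the top valid tested concentration; inconclusive means flat curve at 30 to 70% inhibition, or poor fit; inactive means flat within 30%, signal rise, or potency above limit.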

Experiment: cytotoxicity toward MDA-MB-231 breast cancer cells – cell-based, CellTiter-Glo luminescence, cherry-pick, cytotoxicity control for RAD54 inhibitor project, dose response (AID 651692);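 further: more negative values mean stronger loss of viable cell signal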
Details: MDA-MB-231 viability, 24 h; series mostly up to 26 µM

**Q.** With `COC(=O)c1c(NC(=O)c2ccc(S(=O)(=O)N3CCOCC3)cc2)sc2c1CCN(C(C)C)C2` as the compound, how does the outcome read?
**A.** Its outcome is “inactive”.

**Q.** With `CCOC(=O)c1c(NC(=O)c2ccc(S(=O)(=O)N3CCOCC3)cc2)sc2c1CCN(C)C2` as the compound, how does the outcome read?
**A.** The outcome was “inactive”.

**Q.** With `COC(=O)c1c(NC(=O)c2ccco2)sc2c1CCN(C(C)C)C2` as the compound, how does the outcome read?
**A.** Its outcome is “inactive”.

**Q.** With `CN(C)CCCNc1nc(-c2ccccc2)nc2ccccc12` as the compound, how does the outcome read?
**A.** Its outcome is “inactive”.

**Q.** Which outcome does the source give for `COc1ccc(OC)c(Nc2nc(NCCO)c3ccccc3n2)c1` here?
**A.** Its outcome is “inactive”.

**Q.** Which outcome does the source give for `CCN(CC)CCN1CCN(c2cncc(-c3cccc(N)c3)n2)CC1` here?
**A.** The outcome was “inactive”.

**Q.** Which outcome does the source give for `COC(=O)C1=C(C)Nc2nc3ccccc3n2C1c1ccccc1F` (stereo not given) here?
**A.** Its outcome is “inactive”.

**Q.** For `COc1cc2nc(N(C)C)nc(N)c2cc1OC`, which outcome is on record?
**A.** The outcome was “inactive”.

**Q.** For `O=C(Nc1ccc2c(c1)OCO2)c1cc(-c2ccncc2)nc2ccccc12`, which outcome is on record?
**A.** The outcome was “inactive”.

**Q.** Which outcome does the source give for `Cc1ccc2c(c1)c1nc3ccccc3nc1n2CCN1CCOCC1` here?
**A.** Its outcome is “inactive”.

**Q.** For `CN1CCN(c2ncnc3c2[nH]c2ccc(F)cc23)CC1`, which outcome is on record?
**A.** Its outcome is “inactive”.

**Q.** For `CCCN(CCC)CCCNC(=S)Nc1ccc2nc(N3CCN(C)CC3)cc(C)c2c1`, which outcome is on record?
**A.** Its outcome is “inactive”.

**Q.** Which outcome does the source give for `CN(C)CCNc1ncnc2sc(-c3ccccc3)cc12` here?
**A.** Its outcome is “inactive”.

**Q.** With `COc1cc2nc(NCCCN3CCN(C)CC3)n3nc(-c4ccccc4)nc3c2cc1OC` as the compound, how does the outcome read?
**A.** The outcome was “inactive”.

**Q.** Which outcome does the source give for `CCCN(CCC)CCCNC(=O)c1cc2c(-c3ccc(OC)c(OC)c3)nn(C)c2s1` here?
**A.** The outcome was “inactive”.

**Q.** Which outcome does the source give for `Nc1c2ccccc2nc2ccccc12` here?
**A.** Its outcome is “inactive”.

**Q.** With `COc1ccc(Nc2cc(C)nc3ccc(OC)cc23)cc1` as the compound, how does the outcome read?
**A.** Its outcome is “inactive”.

**Q.** Which outcome does the source give for `Cc1ccc(Nc2cc(C)nc3c(C)cccc23)cc1` here?
**A.** Its outcome is “inactive”.

**Q.** With `CCOc1cc2nc(-c3ccc(OC)c(OC)c3)nc(NCCCN3CCOCC3)c2cc1OC` as the compound, how does the outcome read?
**A.** The outcome was “inactive”.

**Q.** With `CCN(CC)CCOc1c(Br)ccc2c1sc1nc3n(c(=O)c12)CCC3` as the compound, how does the outcome read?
**A.** Its outcome is “inactive”.

**Q.** Which outcome does the source give for `OCCNc1nc(Nc2ccc(O)cc2)nc2ccccc12` here?
**A.** The outcome was “inactive”.

**Q.** With `COc1ccc2nc3cc(Cl)ccc3c(Nc3cc(CN4CCCC4)c(O)c(CN4CCCC4)c3)c2n1` as the compound, how does the outcome read?
**A.** Its outcome is “inactive”.

**Q.** With `OC1CCCN(Cc2c3ccccc3cc3ccccc23)C1` (stereo not given) as the compound, how does the outcome read?
**A.** The outcome was “inactive”.

**Q.** For `CCc1ccc2nc3nc(C)cc(C)c3c(N)c2c1`, which outcome is on record?
**A.** Its outcome is “inactive”.

**Q.** With `COc1ccc(OC)c2c(C)cc(NCCN3CCOCC3)nc12` as the compound, how does the outcome read?
**A.** Its outcome is “inactive”.

**Q.** For `C=CCc1ccccc1OCC(O)CN1CCN(CCN2C(=O)c3cccc4cccc(c34)C2=O)CC1` (stereo not given), which outcome is on record?
**A.** Its outcome is “inactive”.

**Q.** For `Cc1cccc2c1-c1sc(C(=O)NCCCN3CCCC(C)C3)cc1CO2` (stereo not given), which outcome is on record?
**A.** Its outcome is “inactive”.

**Q.** With `O=C(Nc1ccccc1)c1cc(S(=O)(=O)N2CCOCC2)cs1` as the compound, how does the outcome read?
**A.** Its outcome is “inactive”.

**Q.** Which outcome does the source give for `COc1cccc2c1-c1c(O)cccc1C2=O` here?
**A.** Its outcome is “inactive”.

**Q.** Which outcome does the source give for `COc1cc2c(C#N)c(N3CCN(C)CC3)nc(N)c2c(N)n1` here?
**A.** Its outcome is “inactive”.

**Q.** With `CCN1CCN(CCCNC(=O)c2cc3c(=O)oc4ccc(C)cc4c3s2)CC1` as the compound, how does the outcome read?
**A.** The outcome was “inactive”.

**Q.** Which outcome does the source give for `O=c1c2ccccc2oc2cc(NCCCN3CCOCC3)ccc12` here?
**A.** Its outcome is “inactive”.

**Q.** With `O=C(CN1CCCC1)Nc1ccc(-c2nc3cc(NC(=O)CN4CCCC4)ccc3o2)cc1` as the compound, how does the outcome read?
**A.** Its outcome is “inactive”.

**Q.** Which outcome does the source give for `O=C1C(c2ccc(F)cc2)N(C2CCCCC2)C(=O)CN1C1CCCC1` (stereo not given) here?
**A.** Its outcome is “inactive”.

**Q.** With `CN(C)CCSc1nc(N)c2c3c(sc2n1)CN(C)CC3` as the compound, how does the outcome read?
**A.** The outcome was “inactive”.

**Q.** Which outcome does the source give for `CN1CCN(c2nc(-c3ccccn3)nc3ccccc23)CC1` here?
**A.** The outcome was “inactive”.

**Q.** Which outcome does the source give for `Cc1cc(-c2cc(NC=O)c3ncc(-c4cccc(C(=O)NCCN(C)C)c4)n3c2)cc(C)c1O` here?
**A.** The outcome was “inactive”.

**Q.** Which outcome does the source give for `Oc1ccc(Nc2nc(N3CCCC3)c3ccccc3n2)cc1` here?
**A.** The outcome was “inactive”.

**Q.** For `CN1CCN(CCNC(=O)c2cc3c(=O)n(C)c4ccccc4c3n2C)CC1`, which outcome is on record?
**A.** Its outcome is “inactive”.

**Q.** With `COc1ccc(-c2nc(NCCCN(C)C)c3ccccc3n2)cc1` as the compound, how does the outcome read?
**A.** Its outcome is “inactive”.
